An excerpt weighted towards active compounds, which were near 1.1% of everything screened.
ALOX12 inh – Primary qHTS assay for inhibitors of human arachidonate 12S-lipoxygenase (ALOX12): Round 2 | Polyunsaturated fatty acid lipoxygenase ALOX12 (Homo sapiens), P18054 | purified 12hLO, xylenol orange hydroperoxide absorbance | Potency, µM (highest dose often 108 µM), inactives show at the highest dose activity change, negative = inhibition, actives largely listed as inhibitors | 580,000 compounds, 1.1% hits | AID 1671190, 2021; also: % is scaled to controls: 0 for no effect and ±100 for the full control effect
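Purified human 12hLO (150 nM final) in 25 mM Hepes, 0.01% Triton X-100, pH 7.0 was preincubated 15 min at room temperature with compound. Then 40 uM arachidonic acid was added, 30 min. Hydroperoxide was read by Fe-XO absorbance ratio 573/405 nm.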
Apoferritin bind – qHTS Assay for Identification of Novel General Anesthetics. Ferritin light chain (Equus caballus), P02791. AID 485281, 2010. Potency, µM (top dose mostly 77.5 µM), inactives show at the top dose activity change, negative = displacement, usual class: inhibitors. 350,000 compounds, 0.074% hits. apoferritin/1-aminoanthracene competitive binding, fluorescence; also: % is scaled to controls: 0 for no effect and ±100 for the full control effect; nearly all actives have a fitted effect of over 20% in size
Target sequence (P02791 2-175 limits assumed): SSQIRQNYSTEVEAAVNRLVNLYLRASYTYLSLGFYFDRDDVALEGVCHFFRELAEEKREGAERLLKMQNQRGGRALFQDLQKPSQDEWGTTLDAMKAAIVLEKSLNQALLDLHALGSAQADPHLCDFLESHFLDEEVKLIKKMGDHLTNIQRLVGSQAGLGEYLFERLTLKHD
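Probe: 1-aminoanthracene (50% saturated, PBS). Protein: horse-spleen apoferritin, 10 uM. Incubation: 10 min, room temperature. Detection: 380 nm excitation, 535 nm emission. Analysis: normalized response, four-parameter Hill.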
Chronic BCR inh – qHTS Assay to Find Inhibitors of Chronic Active B-Cell Receptor Signaling | ABC-DLBCL IkBa-CBG/CBR reporter, luminescence ratio, 4 h | Potency, µM (titrated, usually from 46.1 µM), inactives show at the top dose activity change, negative = inhibition, hits mostly inhibitors | 340,000 compounds, 0.05% hits | AID 493014, 2011; active = well fitted inhibition curve with a large enough effect in the signal ratio, with a control signal flat, not every such curve was filed as active; inconclusive = small, poorly fitted or top-dose-only effect, or effect the other way, or a change in a side signal; the % refers to the signal ratio;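 also: plate controls were basal doxycycline-induced cells for no effect and cells given 10 µM MG132 for full effect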
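Compounds up to 46 uM were incubated four hours with TMD8 cells whose green CBG68 luciferase is fused to IkappaBalpha; red CBR luminescence normalised the signal, and concentration-effect curves were fitted to fusion, red and ratio data.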
Glioma ERSR ind – qHTS for Inducers of the Endoplasmic Reticulum Stress Response (ERSR) in Human Glioma: qHTS; 420,000 compounds, 0.02% hits; U87-MG GRP78 promoter luciferase reporter, 16 h; Potency, µM, inactives show at the top dose activation, most hits filed as activators; AID 602332, 2012; also: series mostly up to about 76 µM; % of control where 0% means no effect; nearly all actives have a fitted effect of over 35% in size
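Stably transfected U87-MG glioma cells carrying a GRP78-based luciferase sensor; 16 h compound incubation. Luminescence end-point read 10 min after Bright-Glo addition at room temperature.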
Numbers without * were called inactive; u = inconclusive; x = no result given; ! = not confirmed by another sample; [ ] = dose if it differs, or a comment. Unless noted, calls follow the shape of the dose curve; as a rule, active = well fitted curve in the direction sought with a large enough effect; inconclusive = small, poorly fitted or top-dose-only effect, or another doubt; inactive = no such curve, though single readings can be large; an effect the other way counts as inactive or inconclusive. Potency is read from the fitted curve at half-maximal effect.

SMILES	ALOX12 inh	Apoferritin bind	Chronic BCR inh	Glioma ERSR ind
C=CCn1c(=O)/c(=C/c2ccc(C)o2)s/c1=C(/C#N)C(=O)c1ccccc1	11µM*	u	6%	6%
CSc1nc2ccccc2c(=O)n1CC(=O)c1ccc(C)cc1	-20%	x	x	x
Nc1n[nH]c2ccccc12	3%	-2%	-2%	-3%
CC(C)Oc1cccc(C(=O)NC(=S)Nc2ccccc2)c1	22µM*	4%	u	-1%
COc1cc(C2CC(=O)N3CN(c4ccc(C)c(Cl)c4)CSC3=C2C#N)ccc1O (configuration not stated)	0.89µM*	x	x	x
COc1ccccc1CNS(=O)(=O)c1cc(CN2C(=O)c3cccnc3C2=O)ccc1OC	35µM*	-14%	1%	-3%
O=C(Cn1nnc(-c2ccc3c(c2)OCO3)n1)Nc1ccccc1C(=O)O	22µM*	-1%	u	4%
COc1ccc(-c2c(C#N)c(N)nc3c2c(=O)n(C)c(=O)n3C)cc1	52%	4%	1%	-6%
CCOc1ccc(NC(=O)c2ccc3c(SCC(=O)O)c4c(nc3c2)CCCC4)cc1	-14%	-3%	3%	-1%
COc1ccccc1NC(=S)NCc1ccc(Cl)cc1	11µM*	-14%	11%	-5%
CC(=O)C1=C(O)C(CSCc2ccccc2)N(C)C1=O (configuration not stated)	10µM*	x	x	-4%
N#C/C(C(=O)Nc1ccc(Cl)cc1)=C(/S)Nc1ccccc1	1.8µM*	2%	u	-14%
COc1ccc(CC(=O)Nc2ncc([N+](=O)[O-])s2)cc1OC	35µM*	-12%	-10%	-1%
COc1ccc(/C(C)=N/NC(=S)Nc2cc(C)ccc2C)cc1	45µM*	u	u	-2%
COc1cc2c(cc1OC)CN(C(=O)COC(=O)c1cccnc1Nc1ccccc1F)CC2	-11%	x	x	x
N#C/C(=C/c1cccc(C#N)c1)c1nc2ccccc2[nH]1	32%	x	x	x
Cc1cc(NS(=O)(=O)c2ccc(NC(=S)NC(=O)c3cccnc3)cc2)no1	u	-5%	2%	-2%
CC1C=CCC2C(=O)N(c3cccc(C(=O)NCc4ccccc4)c3)C(=O)C12 (configuration not stated)	32µM*	-13%	2%	-4%
CCCCN1C(=O)C(O)=C(C(C)=O)C1c1ccccc1 (configuration not stated)	x	-16%	-16%	-4%
O=c1[nH]nc(-c2ccco2)c2c1Nc1nnnn1C2c1cccc(F)c1 (configuration not stated)	2%	x	x	x
CCOc1cc(/C=C/C(=O)c2ccc(C)cc2)ccc1OCC(=O)N(C)C	-22%	-5%	u	12%
O=C(c1ccc(F)c(F)c1)c1cc2cc(Br)ccc2o1	-10%	x	x	x
COc1ccc(OC)c(C(=O)COC(=O)c2ccc(Cl)c(S(N)(=O)=O)c2)c1	-3%	x	x	x
COc1ccc(Cc2c(-c3ccc(Cl)cc3)nc3c(C)cc(Br)cn23)c(C)c1	u	x	x	0%
COc1cc(/C=C2\OC(=O)c3c(OC)cccc32)ccc1O	14%	262%	9.2µM*	12%
SMILES	ALOX12 inh	Apoferritin bind	Chronic BCR inh	Glioma ERSR ind
COCCCN1C(=O)C(=O)/C(=C(/O)c2ccc(C)cc2)C1c1ccccc1 (configuration not stated)	7.1µM*	-8%	10%	-6%
CC(C)N(CCC(=O)c1ccc2ccccc2c1)Cc1ccccc1	35µM*!	x	u	-15%
O=C(CN1c2ccccc2Sc2ccccc21)NNC(=S)Nc1ccc(Cl)cc1	14µM*	-1%	u	-3%
Cc1ccc(Nc2c([N+](=O)[O-])ccc3nonc23)c(C)c1	39%	3%	0%	-2%
CNC(=O)NC(=O)CN(C)Cc1ccc(C(=O)NC2CC2)cc1	68%	x	x	x
CCCNC(=O)N[C@@H]1C[C@H](Cn2cc(-c3cccnc3)nn2)[C@@H](O)[C@H]1O	14µM*	x	x	x
Cc1nn(-c2ccccc2)c(C)c1CN1CCCCC12Cc1ccccc1CNC2=O (configuration not stated)	7%[6.33 µM]	x	x	x
O=C(CCCCCCCC(=O)Nc1ccc(C(=O)c2ccccc2)cc1)Nc1ccc(C(=O)c2ccccc2)cc1	40µM*	x	x	x
COc1ccc(CN2CCCCCC2)cc1Br	1µM*	-8%	1%	-2%
Cc1ccc(/C=C2\C(=O)ON=C2c2ccccc2)o1	u	-8%	-1%	1%
O=C(NC(Cc1c[nH]c2ccccc12)C(=O)O)OCC1c2ccccc2-c2ccccc21 (configuration not stated)	35µM*	x	x	3%
CN1CCN(c2nc3nnnn3c3sc4c(c23)CCN(Cc2ccccc2)C4)CC1	-2%	x	x	x
C=C(C)CNC(=S)NN=C1c2ccccc2-c2ccccc21	x	-19%	u	-9%
Cc1cc(Cl)ccc1S(=O)(=O)N1CCCC(Cn2c(C)nc3cccnc32)C1 (configuration not stated)	39%	x	x	x
COc1ccc(S(=O)(=O)Nc2nc3ccccc3nc2NCc2ccccc2Cl)cc1	0%	x	x	x
O=C(/C=C/c1ccccc1)C1=C(O)C(=O)N(CCO)C1c1ccc2c(c1)OCO2 (configuration not stated)	7.9µM*	-19%	u	0%
CN(C)c1ccc(/C=C/c2cc[n+]([O-])cc2)cc1	x	454%	u	x
CC(C)(C)c1ccc(S(=O)(=O)/N=C2\C=C(NS(=O)(=O)c3ccccc3)C(=O)c3ccccc32)cc1	25µM*	-11%	u	3%
CC(C)C(N)c1csc(Nc2cc(Oc3ccccc3)ncn2)n1 (configuration not stated)	34%	x	x	-1%
Cc1ccc(OCc2nc3c4c(ncn3n2)Oc2cc(O)ccc2C4c2ccccc2)cc1 (configuration not stated)	42%	x	x	x
CCCSc1oc(-c2ccco2)nc1S(=O)(=O)c1ccc(Cl)cc1	40µM*	-6%	x	-4%
CC(Sc1nc2nc[nH]c2c(=O)[nH]1)C(=O)Nc1ccc(F)cc1 (configuration not stated)	22%	x	x	x
COc1ccc(OCCN2CCC(C(=O)NC(c3ccc(Cl)cc3)c3cccnc3)CC2)cc1 (configuration not stated)	-6%	x	x	-4%
CN(C)CC(O)COc1cccc(OCC(O)CN(C)C)c1 (configuration not stated)	0%	-7%	-7%	-3%
COc1ccc2c(c1)CCN=C2C[C@H]1CN(C(=O)c2ccc(C#N)cc2)CC[C@H]1CC(=O)O	63µM*	x	x	x
SMILES	ALOX12 inh	Apoferritin bind	Chronic BCR inh	Glioma ERSR ind
N#Cc1ccc(CSc2ccccc2C(=O)Nc2ccc3c(c2)OCCCO3)cc1	14µM*	x	x	x
COc1ccc2[nH]cc(CCNc3cc(-c4ccccc4Cl)ncn3)c2c1	16µM*	x	x	-3%
COc1ccccc1NC(=O)c1cc(-c2ccco2)nc2ccccc12	16µM*	x	x	x
COc1cc(/C=C/C(=O)c2ccc(C#N)cc2)cc(Br)c1O	8.9µM*	x	x	x
COc1cc(NC(=O)CSc2nc3cc(C)[nH]c3c(=O)n2C)cc(OC)c1OC	-6%	x	x	x
Cc1ccccc1NC(=O)c1c(C)[nH]c(=S)c(C#N)c1-c1ccco1	-24%	-4%	1%	-5%
COc1cc(NC(=S)NCCC(c2ccccc2)c2ccccc2)c(OC)cc1Cl	40µM*	43%	u	-4%
O=C1NC(c2cccc(Br)c2)=N/C1=C\c1ccco1	45µM*	0%	u	2%

Screening data: PubChem BioAssay, National Center for Advancing Translational Sciences (NCATS)
